Source: PubChem BioAssay (The Scripps Research Institute Molecular Screening Center)
Only some compounds are listed: those with a hit (about 2.3% of all), similar ones and a draw of the others.
M1 ag parental: M1 agonist counterscreen hit in parental CHO-K1 cells; Fluo-8 calcium fluorescence; scaled to maximal ATP response, vehicle zero; activation, % at 3 µM; actives 0.48% (n = 360,000); AID 602248; in the data active = activation above about 15%;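 note: untransfected CHO-K1 host cells lacking M1 receptor as counterscreen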
M1 antag: human CHRM1 antagonism | AID 588852 | actives 1.3% (n = 360,000) | CHO-K1 hM1, Fluo-8 calcium fluorescence, ACh EC80 antagonist | inhibition, % at 3 µM;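 active = percent inhibition above its own plate's cutoff, namely the mean of that plate's compound wells plus 3 SD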;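 note: peak over basal fluorescence ratio during 140 s after agonist addition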
Target sequence (P11229 whole entry, looked up): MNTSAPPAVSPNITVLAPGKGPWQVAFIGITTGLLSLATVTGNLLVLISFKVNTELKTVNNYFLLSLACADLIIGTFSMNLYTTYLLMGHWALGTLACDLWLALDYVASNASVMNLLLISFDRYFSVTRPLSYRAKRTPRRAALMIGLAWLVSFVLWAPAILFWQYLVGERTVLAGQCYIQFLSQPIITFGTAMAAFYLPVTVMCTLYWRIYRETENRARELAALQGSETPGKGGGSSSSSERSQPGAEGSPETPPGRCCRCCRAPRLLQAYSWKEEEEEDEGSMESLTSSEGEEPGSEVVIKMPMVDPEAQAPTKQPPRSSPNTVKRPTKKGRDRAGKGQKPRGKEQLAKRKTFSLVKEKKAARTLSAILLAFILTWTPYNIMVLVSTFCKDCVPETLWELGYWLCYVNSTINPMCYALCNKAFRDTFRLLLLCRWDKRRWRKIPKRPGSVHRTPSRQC
M1 PAM: positive allosteric modulators of human M1 muscarinic receptor | CHO-K1 hM1, Fluo-8 calcium fluorescence, ACh EC20; 0% = ACh EC20, 100% = maximal ACh | activation, % at 3 µM | actives 0.088% (n = 360,000) | AID 588819; in the data active = activation above about 19%, passing the limit was not always enough
CHO-K1 Ca antag: nonselective inhibitor or artifact in parental CHO-K1 cells | ATP-induced calcium, Fluo-8 fluorescence | inhibition, % at 3 µM | actives 0.6% (n = 360,000);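 active = inhibition above a per-plate cutoff, the plate's mean sample inhibition plus 3 SD, cut at about 24% in these data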
M1 ag: human M1 muscarinic receptor agonism. CHO-K1 hM1, Fluo-8 calcium fluorescence, agonist mode; 0% DMSO, 100% acetylcholine EC100. activation, % at 3 µM. actives 0.33% (n = 360,000);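 active = activation above the run's mean compound activation plus 3 SD, cut at about 16% in these data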;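 note: peak over basal fluorescence ratio within a 140 s kinetic read after compound addition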
CHO-K1 Ca PAM: M1 PAM counterscreen hit in parental CHO-K1 cells; ATP EC20, Fluo-8 calcium fluorescence; 0% at ATP EC20, 100% at ATP max; activation, % at 3 µM; actives 0.02% (n = 360,000); AID 602247;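 active = activation above the run cutoff, the mean activation of all test compounds plus 3 SD, cut at about 40% in these data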;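 note: peak over basal fluorescence ratio in a 140 s read after ATP addition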
A number is an active result; - = inactive; . = no result given.

SMILES | M1 ag parental | M1 antag | M1 PAM | CHO-K1 Ca antag | M1 ag | CHO-K1 Ca PAM
C[C@H](NC(=O)[C@@H]1CSC2c3ccccc3C(=O)N21)C(=O)NC1CCCC1 (some centres undefined) | - | 27 | - | - | - | -
CCN1CCN(CCNC(=O)c2ccc(/C=C3/Sc4ccccc4N(Cc4cccc(Cl)c4)C3=O)cc2)CC1 | - | 57 | - | - | - | -
CN(CCCCCCCCC(=O)/C=N/O)Cc1ccccc1 | - | 68.7 | - | - | - | -
COc1ccccc1/C=C/CN1CCCC(CO)(Cc2cccc(Cl)c2)C1 (centres undefined) | - | 56.1 | - | - | - | -
O=C(Nc1ccn(CCCN2CCN(c3ncccn3)CC2)c(=O)n1)OCc1ccccc1 | - | 22 | - | - | - | -
COc1cccc(CN2CCCN(S(=O)(=O)c3ccc(Br)cc3)CC2)c1 | - | 37 | - | - | - | -
Nc1cc(S(=O)(=O)Nc2ccccc2Cl)ccc1N1CCCCC1 | - | - | - | - | - | -
Cc1ccc(-n2c(C)nc3c(cnn3-c3ccc(F)cc3)c2=O)cc1C | - | 29.0 | - | - | - | -
Cc1cnc(CNC(=O)c2ccc3oc(C(C)C)nc3c2)[nH]1 | - | - | - | - | - | -
Cn1c(=O)c2c(nc(CN3CCN(CCO)CC3)n2Cc2ccccc2Cl)n(C)c1=O | - | - | - | - | - | -
Cc1cc(C)c2c(=O)[nH]c(SCC(=O)N3CCCCC3)nc2n1 | - | - | - | - | - | -
COc1ccc(OC)c(/C=C/C(=O)OCC(=O)Nc2nnc(-c3ccccc3)o2)c1 | - | - | - | - | - | -
Cc1ccc(S(=O)(=O)NCCC(=O)N2CCC(C(N)=O)CC2)cc1C | - | - | 23.5 | - | - | -
CC(C)CC1C(=O)N(Cc2cn(CC3CCCCC3)nn2)CCS(=O)(=O)N1Cc1ccc(-c2cccc(C#N)c2)cc1 (centres undefined) | - | - | - | - | - | -
CCCCNC(=O)Cc1coc2ccc3ccccc3c12 | - | - | - | 27.3 | - | -
N#Cc1ccc(-c2ccc(OCC(=O)NCC(=O)Nc3ccc(F)c(F)c3F)cc2)cc1 | - | - | - | - | - | -
CC(C)(C)OC(=O)CC[C@@H](C(=O)NCCCCCCCCCCC(=O)N1CCN(C(=O)OC(C)(C)C)CC1)n1cc(CCCCCNC(=O)OC(C)(C)C)nn1 | - | - | - | - | - | -
COc1cc(S(=O)(=O)N2CCN(C(=O)c3ccco3)CC2)c(OC)cc1C | - | 78 | - | - | - | -
CCOC(=O)Cc1csc(NC(=O)CN2CCCCC2)n1 | - | - | - | - | - | -
CCN(CC)c1ccc(C(=C2C=CC(=[N+](CC)CC)C=C2)c2ccccc2)cc1 | 39 | 97 | - | 75 | 26 | -
Cc1cc(C)nc(/N=C(\N)Nc2ccc(-c3ccccc3)cc2)n1 | 27 | - | - | - | - | -
CCOC(=O)c1ccc(NC(=O)C(CC)(CC)C(=O)OCC)cc1 | - | - | - | 25.0 | - | -
O=[N+]([O-])c1cccc(N(CC(O)CN2CCCCC2)S(=O)(=O)c2ccccc2)c1 (centres undefined) | - | - | - | - | - | -
O=C1NC[C@H](CCCCN2CCN(CCc3ccc(O)cc3)C(=O)C2=O)N(CCC2CCCCC2)C1=O | - | . | . | - | . | -
CCCC1C(=O)Nc2ccccc2N1C(=O)c1cccc(C)c1 (centres undefined) | - | 68.2 | - | - | - | -
SMILES | M1 ag parental | M1 antag | M1 PAM | CHO-K1 Ca antag | M1 ag | CHO-K1 Ca PAM
COc1ccccc1/C=C1\SC(=S)N(CCC(=O)Nc2cccc(O)c2)C1=O | - | - | - | - | - | -
CC(C(=O)NCC1(c2ccccc2)CCCC1)N1CCCC1 (centres undefined) | - | 97 | - | - | - | -
N#C/C(=C/c1ccc(-c2ccc(S(N)(=O)=O)cc2)o1)C(=O)Nc1ccccc1 | - | - | - | 28 | - | -
Oc1ccc(Cl)cc1C=Nc1ccc2c3c(cccc13)CC2 | 44 | - | - | 32 | 22 | -
Cc1ccc(N2CC(O)(c3cccs3)[N+]3=C2CCCC3)cc1 (centres undefined) | - | 40.0 | - | - | - | -
Cc1ccc(S(=O)(=O)C(c2ccccc2)c2c(C)noc2C)cc1 (centres undefined) | - | - | - | - | - | -
Cc1ccc(S(=O)(=O)N2CCCCC2)cc1NC(=O)COC(=O)c1ccccc1F | - | - | - | - | - | -
CC(C)(C)C(=O)NC(=S)NNC(=O)C(c1ccccc1)c1ccccc1 | 107 | 91 | - | 47 | 114 | -
COc1ccc2cc(C(N)=O)c(=Nc3ccccc3)oc2c1 | - | - | - | - | - | -
COc1ccccc1NC(=O)c1cc(OC)c(OC)cc1[N+](=O)[O-] | 16 | - | - | - | - | -
Cc1ccc2nc(C)c(CN3CCN(c4ccc([N+](=O)[O-])cc4Cl)CC3)n2c1 | - | 37 | - | - | - | -
CCN(CC)CCCn1c2c(c(SCC(=O)Nc3cccc(C(C)=O)c3)nc1=O)CCC2 | - | - | - | - | - | -
COc1ccc(CCC(C)Nc2ccccc2F)cc1 (centres undefined) | - | - | - | - | - | -
Cc1ccc(NC(=O)CSCC(=O)NNC(=O)c2nn(C)c(=O)c3ccccc23)cc1 | - | - | - | - | - | -
COc1ccc(C(=O)Nc2ccc(C)cn2)cc1S(=O)(=O)N1CCCc2ccccc21 | - | 23.4 | - | - | - | -
CC(=O)c1ccc(OCCCC(=O)NCC(c2ccco2)N(C)C)cc1 (centres undefined) | - | - | - | 25 | - | -
CN(C)c1ccc(CNc2ncnc3sccc23)cc1 | - | - | - | 25 | - | -
COc1ccc(/C=C(\NC(=O)c2ccc(OC)cc2)C(=O)Nc2cccc(C(=O)O)c2)cc1 | - | - | - | - | - | -
S=C(Nc1ccc(Cl)cc1)NC1CCCCC1 | - | - | - | - | - | -
COc1ccc(C(CNC(=O)c2cc(S(=O)(=O)NCc3ccccc3)ccc2C)N2CCOCC2)cc1 (centres undefined) | - | - | - | 28 | - | -
CCCCOc1ccc(S(=O)(=O)Nc2cccnc2)cc1 | 30 | - | - | - | - | -
N=C1/C(=C\c2coc3ccccc3c2=O)C(=O)N=C2SC(c3ccncc3)=NN12 | 69.2 | 58.4 | - | 28.8 | 51.2 | -
O=C(Nc1ccccc1N1CCOCC1)c1ccc(Cl)c(S(=O)(=O)NCc2ccco2)c1 | 17 | - | - | - | - | -
